TDP-43 yeast inh: inhibitors of TDP-43 toxicity in yeast. TDP-43 expressing yeast growth rescue, BacTiter-Glo, 24 h. Potency, µM (highest dose often 46.1 µM), inactives show at the top dose growth rescue (activation), usual class: activators. 410,000 compounds, 1.8% hits; also: potency is read from the fitted curve at half-maximal effect; % of control where 0% means no effect; nearly all actives have a fitted effect of over 50% in size
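Yeast expressing TDP-43 (pregrown in raffinose, seeded at OD600=0.02 in galactose medium) exposed to compounds 24 hr at 30 deg C. Growth read by BacTiter-Glo luminescence; rescue of toxicity appears as increased signal.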
Akt phos inh: inhibitors of Akt phosphorylation | Neuro2A IGF-stimulated pAkt S473 HTRF, 20 min; stronger effect = lower value | AID 651550 | 360,000 compounds, 0.32% hits | activity change, % for hits at 50 µM; in the data active = activity change below about -80%; inconclusive = mostly about -51% to -80%; also: % is scaled to controls: 0 for no effect and ±100 for the full control effect
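Neuro2A cells (4,500/well, DMEM with 0.5% FBS) were treated with compound at a single 50 µM final concentration, stimulated with 6 nM IGF for 20 min at 37 °C, and lysed. Phospho-Akt Ser473 was read by HTRF as 665/615 ratio ×10^4.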
CCT modulator: modulators of cytosolic chaperonin (CCT/TRiC) activity; purified chaperonin ATPase assay, HTRF ADP detection, 30 min; activity change, % (test concentration not listed), hits read low; 360,000 compounds, 0.3% hits; AID 651819; in the data active = activity change below about -30%; also: % is scaled to controls: 0 for no effect and ±100 for the full control effect
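TRiC (40 or 20 nM final, by batch activity) in 30 mM Tris pH 7.4, 100 mM KCl, 5 mM MgCl2, 1 mM DTT was treated with compound at 76 uM single dose, then 10 uM ATP, 30 min at 37 °C. ADP was read by HTRF Transcreener.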
Apoferritin bind: candidate novel general anesthetic via apoferritin binding | P02791 | apoferritin/1-aminoanthracene competitive binding, fluorescence | Potency, µM (highest dose often 77.5 µM), for inactives: top-dose activity change, negative = displacement, hits mostly inhibitors | 350,000 compounds, 0.074% hits; also: potency is read from the fitted curve at half-maximal effect; % is scaled to controls: 0 for no effect and ±100 for the full control effect; nearly all actives have a fitted effect of over 20% in size
Target sequence (P02791 2-175 limits assumed): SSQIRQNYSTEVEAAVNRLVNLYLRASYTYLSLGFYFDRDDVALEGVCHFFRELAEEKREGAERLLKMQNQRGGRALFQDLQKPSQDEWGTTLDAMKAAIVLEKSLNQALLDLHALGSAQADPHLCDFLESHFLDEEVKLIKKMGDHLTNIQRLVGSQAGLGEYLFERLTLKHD
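Horse-spleen apoferritin (10 uM) in 50% saturated 1-aminoanthracene in PBS was incubated 10 min at room temperature with compound. Fluorescence (ex 380, em 535 nm) was normalized to free and bound 1-AMA, with concentration-response fitted by a four-parameter Hill equation.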
aSyn rescue: rescues yeast growth from alpha-synuclein toxicity; 370,000 compounds, 0.14% hits; Yeast expressing alpha-synuclein, growth rescue, BacTiter-Glo, 24 h; AID 652106; Potency, µM (highest dose often 46.1 µM), for inactives: at the highest dose growth rescue (activation), most hits filed as activators; also: potency is read from the fitted curve at half-maximal effect; % of control where 0% means no effect; nearly all actives have a fitted effect of over 65% in size
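Screening used galactose-induced yeast with toxic alpha-synuclein levels, exposed to compound for 24 hr at 30 deg C. Cell growth, read with BacTiter-Glo luminescence, gave the measured signal.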
Mito fusion act: inhibitors of mitochondrial division or activators of mitochondrial fusion. S. cerevisiae fusion-defective mutant growth rescue, CellTiterGlo 48 h. Potency, µM (doses to about 46.1 µM), for inactives: top-dose growth rescue (activation), actives largely listed as activators. AID 485298. 320,000 compounds, 0.23% hits; also: potency is read from the fitted curve at half-maximal effect; % of control where 0% means no effect; nearly all actives have a fitted effect of over 45% in size
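S. cerevisiae fusion-defective temperature-sensitive mutants (e.g. fzo1-1, mgm1-5) grown 48 h at 37C in YPEG (ethanol/glycerol non-fermentable) medium with 23 nl compound per well; growth rescue read as CellTiterGlo luminescence.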
Starred values were filed as active, the others as inactive; i = inactive; ? = inconclusive; / = no result given; ! = not active in a repeat. Compounds with a hit are over-represented: about 2.5% of the library has one in this group of screens. Unless noted, calls follow the shape of the dose curve; as a rule, active = well fitted curve in the direction sought with a large enough effect; inconclusive = small, poorly fitted or top-dose-only effect, or another doubt; inactive = no such curve, though single readings can be large; an effect the other way counts as inactive or inconclusive.

SMILES | TDP-43 yeast inh | Akt phos inh | CCT modulator | Apoferritin bind | aSyn rescue | Mito fusion act
Brc1ccc(Cn2c(-c3cncs3)nc3ccccc32)cc1 | ? | i | -3 | -15% | 1% | 11%
C/C=C/C(=O)[C@@H](C)[C@@H](/C=C/C[Si](C)(C)C)C(C)C | / | / | / | 4% | / | /
Cc1nc(NC(=S)NC(=O)c2ccccc2)sc1C | 6% | i | -33* | 32% | -5% | -1%
CCC1CN(C(=O)Nc2ccc(C(=O)O)cc2)c2cc(Cl)ccc2O1 (centres undefined) | 13µM* | / | / | -4% | / | /
COc1ccc(NC(=O)CCCCCN2C(=O)c3cccc([N+](=O)[O-])c3C2=O)c(OC)c1 | 22% | i | -39* | -7% | 2% | -1%
Cc1cc2c(c(C)c1Cl)C(c1ccc3c(c1)OCO3)CC(O)(c1ccccc1)O2 (centres undefined) | / | / | / | -2% | / | /
Cc1ccc(S(=O)(=O)N2CCN(c3nc(-c4cscn4)nc4ccccc34)CC2)cc1 | / | / | / | / | -9% | /
CCc1nc(SCc2ccc(Cl)cc2)n[nH]1 | 13µM* | i | -1 | -23% | 3% | 9%
CCc1c(C2(O)CCCCC2)[nH]c2c(C(=O)OC)cc(Cl)cc12 | -85% | i | -1 | 30% | -49% | -27%
COc1ccc(-c2csc(C(O)c3ccc(F)c(F)c3)n2)cn1 (centres undefined) | 22µM* | i | 1 | / | ? | /
COc1cc(/C=C(\C#N)C(=O)c2ccc(O)c(O)c2)cc(I)c1O | 4% | i | 1 | / | -27% | 23µM*!
c1cncc(-c2nnc3n2N=C(c2cccs2)CS3)c1 | 20% | -114%* | 1 | -9% | 8% | 6%
CN(c1ncnc(N)c1[N+](=O)[O-])C1CCCCC1 | 13µM* | / | -4 | ? | 5% | -1%
N#Cc1ccc(-c2c(-c3ccccc3)ncc3cc(F)ccc23)cc1 | 16µM* | i | 1 | / | -35% | 26%
NC(=S)c1ccc[n+]([C@@H]2O[C@@H](COP(=O)([O-])OP(=O)(O)OC[C@H]3O[C@@H](n4cnc5c(N)ncnc54)[C@H](OP(=O)(O)O)[C@@H]3O)C(O)C2O)c1 (some centres undefined) | / | / | / | / | -11% | ?
Nc1nc2ccccc2n1/N=C/c1cccnc1 | 11% | i | -1 | / | 0% | /
Cc1cc(C)c2c(N)c(C(=O)Nc3ccccc3C(F)(F)F)sc2n1 | ? | / | / | 88% | / | -8%
N#Cc1cccc(C(=O)OCC(=O)NCc2ccco2)c1 | 7% | i | -4 | -5% | -6% | 2%
CN[C@@H](CCCN=C(N)N)C(=O)N[C@@H](CCCCN)C(=O)N1CCC[C@H]1C(=O)N[C@@H](Cc1c[nH]c2ccccc12)C(=O)N[C@H](C(=O)N[C@H](CC(C)C)C(=O)O)C(C)(C)C | / | / | / | -10% | / | /
COc1ccccc1Nc1ncccc1[N+](=O)[O-] | 18% | i | -49* | -2% | -5% | -3%
CC(=O)Nc1ccc(-c2ccnc3c2CC(C)(C(=O)Nc2ccc(Cl)c(C(F)(F)F)c2)O3)cc1 (centres undefined) | 35µM* | i | 1 | / | -35% | /
Cc1ccccc1N1CC(c2nc3ccccc3n2CCC2CCCCC2)CC1=O (centres undefined) | 22µM* | / | / | 0% | / | /
CCn1c(SCc2nc(-c3ccccc3)no2)nc2ccccc21 | 16µM* | i | -1 | -7% | 6% | 8%
CCOC(=O)Nc1nc(-c2ccccc2)c(C(=O)c2ccccc2)s1 | 16% | / | 0 | ? | 1% | 5%
COc1cc(/C=C/c2cc[n+](C)c3ccccc23)cc(OC)c1OC | / | / | / | / | 16% | /
SMILES | TDP-43 yeast inh | Akt phos inh | CCT modulator | Apoferritin bind | aSyn rescue | Mito fusion act
O=C(NCC1CCCO1)C(c1ccc(F)cc1)N(CCCN1CCOCC1)C(=O)c1ccc(-c2ccccc2)[nH]1 (centres undefined) | -22% | i | -3 | -15% | -3% | 3%
CC(=O)Nc1cccc(-c2nn[nH]n2)c1 | -24% | i | 0 | -5% | 1% | -6%
CCOC(=O)c1ccc(OCC2c3cc(OC)c(OC)cc3CCN2C(=O)Cc2ccc(F)cc2)cc1 (centres undefined) | 20µM* | / | / | 82% | 15% | /
COCCNc1cc(N2CCN(C3CCCCC3)CC2)c2noc3c2c1C(=O)c1ccccc1-3 | 9% | / | / | -14% | / | /
Fc1ccc2nc(Nc3nc4cc5c(cc4s3)OCO5)sc2c1 | 11% | i | -1 | 43% | -13% | 9%
O=c1c2oc3nc4c(cc3c2ncn1CCCc1ccccc1)CCCC4 | 24% | i | -32* | -10% | 0% | 3%
CCc1ccc(Nc2ccc(C(=O)O)cc2[N+](=O)[O-])cc1 | ? | i | -2 | -1% | 1% | 20µM*
Cc1ccc(CNC(=O)CCS(=O)(=O)c2ccc(Br)s2)cc1 | 6% | i | -3 | -16% | -2% | 1%
C=CCOc1ccc(C=CC(=O)c2c(O)c(OC)c(OC)c(OC)c2OC)cc1 | 22µM* | i | 0 | / | 13% | /
CCN(CC)c1ccc(/C=C/c2nc3ccccc3s2)cc1 | / | / | / | -13% | / | -4%
O=C(CCCc1cccs1)Nc1nc2c(s1)CCCC2 | 13µM* | i | 0 | ? | -15% | 7%
CC1=NNC(=O)C1CC(=O)N/N=C/C(Br)=C/c1ccccc1 (centres undefined) | 14µM* | i | -4 | 6% | 13% | -10%
O=C(CCl)N1c2ccccc2SCC1c1ccccc1 (centres undefined) | 7.9µM* | i | 0 | -8% | -2% | 1%
Cc1ccc(OCCn2c(NC(=O)c3ccco3)nc3ccccc32)cc1 | 6% | i | 1 | -3% | -4% | -1%
COc1ccc(OC)c(-c2nc(C(=O)NCC3CCCO3)cc3c2[nH]c2ccccc23)c1 (centres undefined) | ? | i | 0 | 44% | -10% | -3%
COc1ccc(-n2cc(C(=O)N(CCN(C)C)Cc3ccccc3)c3ccccc3c2=O)cc1 | -6% | / | / | -8% | / | /
C/C(=N/OC(=O)c1ccc(C)cc1)c1cccs1 | -12% | i | 1 | -12% | -18% | -5%
Cc1ccc2c(c1)nnn2C1CCN(C(=O)C2CCCCC2)CC1 | 20µM* | i | 1 | -10% | 4% | 3%
Cc1ccc(/C(=N\O)c2oc3c(C)c4oc(=O)cc(C)c4cc3c2C)cc1 | 0% | i | -1 | -18% | 17% | 7.1µM*
CC(C)(C)c1ccc(C2Sc3ccccc3NC3=C2C(=O)c2ccccc23)cc1 (centres undefined) | -1% | / | / | -8% | / | /
Clc1ccc(-c2csc(N/N=C/c3ccco3)n2)cc1 | 6.3µM* | i | -1 | -1% | -28% | -2%
CCOc1ccc2nc(Nc3nc(CSc4nnnn4-c4ccccc4)cc(=O)[nH]3)nc(C)c2c1 | 10% | i | -1 | -9% | 1% | 0%
CC1=C(c2ccc(C)c(C)c2)S(=O)(=O)N=C1N1CCC(C(=O)NCCc2ccc(Cl)cc2)CC1 | 8% | / | / | ? | / | /
COc1ccc([C@H]2CC(=O)C=C(c3cccc(CO)c3)C2)cc1OC | 18% | i | 0 | / | 5% | -3%
CN(C)S(=O)(=O)Oc1ccsc1C(=O)Nc1ccccc1Cl | 44% | i | -1 | -23% | 10% | 1%
CCOC(=O)c1sc(NNC(=O)c2ccc(C)cc2)nc1C | -17% | i | -3 | 3% | -3% | 3%
